Results taken from PubChem BioAssay (Tox21).
Results filed as inconclusive are left out. The source made the active and inactive calls. Unless noted, the call rests on the fitted dose curve; in most records, active means well fitted curve in the direction sought with a large enough effect in the repeat runs; inconclusive means weak or mixed curves; inactive means no such curve, though single readings can be large; an effect the other way counts as inactive or inconclusive.

Tests used:
[1] = qHTS assay to identify small molecule antagonists of the estrogen related receptor (ERR) signaling pathway - cell viability counter screen (AID 1224818);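 further: series mostly up to about 46 µM; viability measured after 17.5 h of compound exposure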
How it was run: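 Quantitative high-throughput viability counter screen in ERR cells. Compounds (DMSO) incubated 17.5 h at 37 C; read-out was CellTiter-Fluor fluorescence.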

[2] = qHTS assay to identify small molecule antagonists of the estrogen related receptor (ERR) signaling pathway (AID 1224819;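 further: luminescence from an ERR-driven luciferase reporter measured with One-Glo reagent; series mostly up to about 46 µM; nearly all actives have a fitted effect of over 50% in size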)
How it was run: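 ERR reporter cell line (NTP) plated at 2,000 cells/well, settled 6 h at 37C/5% CO2, then exposed to LOPAC compounds for 18 h at 37C. One-Glo luciferase luminescence read after 30 min at room temperature.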

[3] = qHTS assay to identify small molecule agonists of the estrogen related receptor (ERR) signaling pathway (AID 1224820)
How it was run: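 Luminescence readout (One-Glo, 30 min RT) from NTP-supplied ERR cell line exposed to compounds for 18 h at 37 C. Cells seeded 2,000 per well and pre-incubated 6 h before pin-tool compound transfer.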

[4] = tested on: estrogen-related receptor alpha (ERRalpha) with PGC-1alpha coactivator, human; test: qHTS assay to identify small molecule antagonists of the estrogen related receptor signaling pathway with the pleiotropic PPARgamma coactivator (PGC) (AID 1224821; calls by dose curve;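 further: series mostly up to about 46 µM; lower luminescence signal means antagonism of PGC/ERR signalling; nearly all actives have a fitted effect of over 50% in size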)
How it was run: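 PGC/ERR reporter cells; 6 h pre-incubation 37 C/5% CO2; pin-tool compound in DMSO, 18 h 37 C; One-Glo added, 30 min RT; luminescence read. qHTS antagonist mode.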

[5] = qHTS assay to identify small molecule antagonists of the estrogen related receptor signaling pathway with the pleiotropic PPARgamma coactivator (PGC) cell viability counter screen (AID 1224822; further: series mostly up to about 46 µM)
How it was run: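 Cytotoxicity in the PGC/ERR cell line is assessed with CellTiter-Fluor, read as fluorescence intensity 30 min after reagent addition, following 17.5 h compound treatment at 37 C.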

[6] = qHTS assay to identify small molecule agonists of the estrogen related receptor signaling pathway with the pleiotropic PPARgamma coactivator (PGC) (AID 1224823)
How it was run: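 Luminescence readout (One-Glo, 30 min RT) from PGC/ERR cell line treated 18 h at 37 C with pin-tool-delivered DMSO compound solutions; cells plated 6 h before dosing. Quantitative HTS format.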

Measured: Potency

NC(C(=O)O)c1cc(=O)[nH]o1 (stereo unspecified)
inactive: all assays above

NC(=O)c1ccc(OCC(O)CN2CC=C(c3ccc(F)cc3)CC2)cc1 (stereo unspecified)
not listed: [2]
inactive: all other assays above

N#C/C(=C/c1ccc(O)c(O)c1)C(N)=S
not listed: [2]
inactive: all other assays above
